Laboratory results from PubChem BioAssay (NCATS).
Inconclusive results are not listed. The source made the active and inactive calls. The call rests on the fitted dose curve; in most records, active means well fitted curve in the direction sought with a large enough effect; inconclusive means small, poorly fitted or top-dose-only effect, or another doubt; inactive means no such curve, though single readings can be large; an effect the other way counts as inactive or inconclusive.

Experiments:
[1] = HEK293 12hr Apoptosis Induction qHTS against the NCATS CANVASS Library (AID 1347361)
In short: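 Read-out: Caspase-Glo 3/7 luminescence (DEVD substrate), 15 min RT. Preceded by 12 h compound exposure of HEK293, 500 cells/well, 11-pt qHTS titration; doxorubicin titration as control.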

[2] = target: Luciferin 4-monooxygenase (Photinus pyralis) (UniProt P08659); test: Firefly luciferase counterscreen qHTS: Assay Interference Panel against the NCATS CANVASS Library (AID 1347363); further: series mostly up to about 57 µM
In short: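 Purified P. pyralis luciferase was added to compounds (11-point series) preincubated 15 min at room temperature with substrate containing 0.013 mM D-luciferin and 0.013 mM ATP; luminescence was read after 5 min.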

[3] = KB-8-5-11 Cancer Cell Toxicity qHTS against the NCATS CANVASS Library (AID 1347364); further: nearly all actives have a fitted effect of over 75% in size
In short: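 Terse: KB-8-5-11, 500 cells/well, 72 hr, 37C/5% CO2, 11-pt titration, CellTiter-Glo readout; confirmatory runs ± 1uM tariquidar in medium.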

[4] = SDT Cancer Cell Toxicity qHTS against the NCATS CANVASS Library (AID 1347365);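 further: SDT canine glioma cells 500 per well in 1536 well plates; series mostly up to about 46 µM; nearly all actives have a fitted effect of over 60% in size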
In short: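 Cytotoxicity is measured from cellular ATP: compounds in an 11-point concentration series are pinned onto SDT cells, incubated 72 hr at 37C, then CellTiterGlo is added and luminescence read.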

[5] = KB-3-1 Cancer Cell Toxicity qHTS against the NCATS CANVASS Library (AID 1347366); further: series mostly up to about 46 µM; nearly all actives have a fitted effect of over 75% in size
In short: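 KB-3-1 cells (500 cells/well) in DMEM + 10% FBS were treated with compounds for 72 hr at 37C, 5% CO2. Viability was read as CellTiter-Glo luminescence after 10 minutes at room temperature.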

[6] = qHTS for ATAD5 Agonist screened against the NCATS CANVASS Library (AID 1347367);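 further: luciferase reporter driven by ATAD5 which rises upon DNA damage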
In short: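 HEK293T cells stably carrying an ATAD5-controlled luciferase reporter (2000 cells/well) attached for 5 hr, then received compounds in an 11-point series for 16hr at 37C. Luminescence was read after a 30 min room-temperature reagent step.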

[7] = G06 Cancer Cell Toxicity qHTS against the NCATS CANVASS Library (AID 1347368); further: series mostly up to about 46 µM; nearly all actives have a fitted effect of over 60% in size
In short: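 Cells were plated at 500 per well, then compounds were added over an 11-point range. After 72 hr at 37C, CellTiterGlo was added and luminescence measured as ATP content.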

[8] = MCF7 Cancer Cell Toxicity qHTS against the NCATS CANVASS Library (AID 1347369)
In short: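 MCF7, 500 cells/well; cpds 11-pt qHTS; 72 hr, 37C/5% CO2; CellTiterGlo ATP luminescence.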

[9] = qHTS for ATAD5 Antagonist screened against the NCATS CANVASS Library (AID 1347370);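 further: HEK293T cells carrying an ATAD5 luciferase reporter co-treated with 10 µM 5-fluorouridine; series mostly up to about 46 µM; nearly all actives have a fitted effect of over 65% in size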
In short: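 Compounds (11-point) co-dosed with 10 µM 5-FUrd for 16 h at 37 °C onto HEK293T-ATAD5 luciferase reporter cells. Viability measured by CellTiter-Fluor fluorescence, then ATAD5 reporter signal by luminescence.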

[10] = J3T Cancer Cell Toxicity qHTS against the NCATS CANVASS Library (AID 1347371);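 further: J3T is a canine glioma cancer cell line seeded at 500 cells per well; series mostly up to about 46 µM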
In short: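 Luminescence from CellTiterGlo, reporting cellular ATP, serves as the viability measure after 72 hr compound treatment of J3T canine glioma cells seeded at 500 cells/well.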

[11] = target: Nuclear receptor subfamily 1 group I member 3 (Homo sapiens) (UniProt Q14994); test: qHTS for Constitutive Androstane Receptor (CAR) Antagonist screened against the NCATS CANVASS Library (AID 1347372);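 further: cells stimulated with 50 nM CITCO agonist so inhibition reflects antagonism; luciferase from CYP2B6 promoter reporter driven by hCAR in HepG2 cells; series mostly up to about 46 µM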
In short: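 Cells were seeded and left 4hr to attach, then received compound at 11 concentrations and 50 nM CITCO. Following 24hr incubation, fluorescence viability and luciferase luminescence were read sequentially.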

[12] = target: Nuclear receptor subfamily 1 group I member 3 (Homo sapiens) (UniProt Q14994); test: qHTS for Constitutive Androstane Receptor (CAR) Agonist screened against the NCATS CANVASS Library (AID 1347373);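 further: every well also contained 1.5 µM PK11195 alongside the test compound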
In short: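 Cells were plated and allowed to attach for 4hr, then dosed with compound in an 11-point series alongside 1.5uM PK11195. After 24hr at 37C, viability was measured fluorometrically and CAR-driven CYP2B6 reporter luminescence was recorded.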

[13] = qHTS for Hypoxia signaling pathway (HIF-1) antagonists against the NCATS CANVASS Library (AID 1347374);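 further: HRE-bla ME-180 cells stimulated with cobalt chloride to stabilize HIF-1alpha; series mostly up to about 38 µM; nearly all actives have a fitted effect of over 60% in size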
In short: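 Antagonism scored as loss of CoCl2-driven (60 uM stock added) HRE beta-lactamase signal, read by CCF4 FRET at 460/530 nm. Compounds were tested in an 11-point series on ME-180 reporter cells for 17 hrs at 37C, with parallel CellTiter-Glo cytotoxicity.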

[14] = qHTS for Hypoxia signaling pathway (HIF-1) agonists against the NCATS CANVASS Library (AID 1347375)
In short: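 Cells plated and rested 5 h, compounds pinned in DMSO across 11 concentrations, incubated 17 h at 37C, loaded with CCF4-AM for 2 h, fluorescence read at 460 and 530 nm, then CellTiter-Glo luminescence measured for viability and normalization.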

[15] = qHTS for H2AX Agonists against the NCATS CANVASS Library (AID 1347378)
In short: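 CHO-K1 cells were plated overnight at 37C, then exposed to compounds (concentration series, 0.76% DMSO final) for 3 hr at 37C. Lysates received Eu-cryptate anti-pH2AX (S139) and d2 anti-H2AX antibodies; after 24 hr at room temperature, TR-FRET 665/620 nm ratio was read.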

[16] = qHTS for Inflammasome Signaling Inhibitors: IL-1-beta AlphaLISA screen against the NCATS CANVASS Library (AID 1347379);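 further: human THP-1 cells primed with LPS then triggered with ATP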
In short: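 Secreted IL-1B from human THP-1 cells quantified by AlphaLISA 16 hr after compound addition (final up to 57.5 uM). A 1 hr compound pretreatment preceded inflammasome activation with 250 ng/mL LPS plus 1.25 mM ATP (final).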

[17] = Inflammasome Signaling qHTS Counterscreen: IL-1-beta AlphaLISA counterscreen against the NCATS CANVASS Library (AID 1347381);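 further: cell-free check with purified IL-1β in medium and no THP-1 cells; series mostly up to about 57 µM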
In short: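 Purified IL-1-beta (4 pg/well) + compound, 11-pt conc. series; acceptor beads 6 ug/mL + biotin-Ab 0.6 nM final, 1 h RT; SA-donor 24 ug/ml final, 30 min dark RT; read ex 680/em 615.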

[18] = Cytotoxicity qHTS for assessment of Hepg2 cells membrane integrity screened against the NCATS CANVASS Library (AID 1347387)
In short: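 Cells were seeded at 2000 per well and left overnight to attach. Compounds were pin-transferred to give 0.59 nM - 46 uM in an 11-point series and incubated 5 hr at 37C. CytoTox-ONE reagent was added and, after 10 min at room temperature, fluorescence (ex 560, em 590 nm) was read.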

[19] = qHTS for Activators of p53 Stress Response Pathway screened against the NCATS CANVASS Library (AID 1347388)
In short: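 p53RE-bla HCT-116 cells (4000/well) were plated 5 h at 37C, exposed to compounds for 16 h at 37C over an 11-point concentration series, then loaded with CCF4 for 2 h at room temperature; 460/530 nm emission ratio read.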

[20] = qHTS for activators of Nrf2/ARE signaling pathway screened against the NCATS CANVASS Library (AID 1347391); further: nearly all actives have a fitted effect of over 60% in size
In short: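 Beta-lactamase reporter signal, read as 460 and 530 nm emission under 405 nm excitation after 2 h CCF4 loading, reflected ARE activation in HepG2 cells treated 16 h with an 11-point series.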

[21] = qHTS for activators of dead-cell proteases activity screened against the NCATS CANVASS Library (AID 1347392);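 further: luminescence from protease leaking out of membrane-damaged cells cleaving impermeant substrate; rising signal means more cytotoxicity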
In short: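 Cytotoxicity in HepG2 cells was assessed by released protease cleaving AAF-aminoluciferin, with luminescence as signal. Exposure lasted 5 h at 37C across an 11-point series.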

[22] = Vero-766 cells viability qHTS against the NCATS CANVASS Library: Counterscreen for Zika virus inhibition assay (AID 1347394)
In short: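 Uninfected Vero 766 (African green monkey) cells, 1000/well, attached overnight, then exposed 72 h at 37C to compounds (11-point qHTS). Viability read by CellTiter-Glo luminescence; media-only wells served as 100% inhibition.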

[23] = qHTS for inhibitors of Wild type Zika virus screened against the NCATS CANVASS Library (AID 1347396);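 further: ATP luminescence of surviving cells so rescue from viral cell killing; series mostly up to about 46 µM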
In short: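 Vero 766 (African green monkey) cells, 1000 per well, attached overnight, then compounds were added in an 11-point series before wild-type Zika virus infection. After 72 h at 37C, cell viability was read as CellTiter Glo luminescence.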

Measured: Potency

Nuclear receptor subfamily 1 group I member 3 (Homo sapiens), sequence (Q14994 whole entry, looked up): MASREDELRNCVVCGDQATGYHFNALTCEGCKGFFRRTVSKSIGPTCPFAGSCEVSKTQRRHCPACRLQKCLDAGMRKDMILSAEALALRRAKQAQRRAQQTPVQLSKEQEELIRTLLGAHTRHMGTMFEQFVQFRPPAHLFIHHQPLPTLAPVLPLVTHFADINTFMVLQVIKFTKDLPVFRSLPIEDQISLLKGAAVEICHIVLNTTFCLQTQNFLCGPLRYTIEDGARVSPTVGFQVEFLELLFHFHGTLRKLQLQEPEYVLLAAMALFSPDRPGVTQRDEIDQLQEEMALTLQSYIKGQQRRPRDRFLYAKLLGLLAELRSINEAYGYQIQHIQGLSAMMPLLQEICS
Luciferin 4-monooxygenase (Photinus pyralis), sequence (P08659 whole entry, looked up): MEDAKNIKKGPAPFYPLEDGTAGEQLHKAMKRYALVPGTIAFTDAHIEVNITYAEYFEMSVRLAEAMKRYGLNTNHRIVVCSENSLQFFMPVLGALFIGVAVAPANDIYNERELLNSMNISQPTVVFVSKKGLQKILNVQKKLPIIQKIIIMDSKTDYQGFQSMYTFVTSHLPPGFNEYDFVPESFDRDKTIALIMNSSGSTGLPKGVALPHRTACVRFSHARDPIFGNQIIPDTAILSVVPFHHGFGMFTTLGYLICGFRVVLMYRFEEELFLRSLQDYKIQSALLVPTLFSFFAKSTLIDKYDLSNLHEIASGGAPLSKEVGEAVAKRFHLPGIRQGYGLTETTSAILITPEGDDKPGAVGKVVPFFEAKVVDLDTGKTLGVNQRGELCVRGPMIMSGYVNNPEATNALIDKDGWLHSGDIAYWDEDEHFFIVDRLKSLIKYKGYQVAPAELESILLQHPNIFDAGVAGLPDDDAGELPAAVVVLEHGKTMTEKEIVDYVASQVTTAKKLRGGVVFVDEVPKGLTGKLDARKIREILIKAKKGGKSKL

O=C(OC1Cc2c(O)cc(O)cc2OC1c1cc(O)c(O)c(O)c1)c1cc(O)c(O)c(O)c1 (stereo not drawn)
inactive: all assays above
